Bioassay records from PubChem.
ssDAF-12 act: S. stercoralis DAF-12 activation, primary screen. activation, % at 6.8 µM. HEK293 ssDAF-12/GRIP1 lit1-tk-luc reporter, luminescence; % of 3 µM dafachronic acid response. hit rate 1% among 370,000. AID 652126;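 active means activation above the mean over all tested compounds plus 3 SD, cut at about 0.9% in these data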;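 further: 0% = DMSO-only wells and 100% = 3 µM delta7-dafachronic acid wells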
DAX1 inh-1: inhibitors of human orphan nuclear receptor DAX1 (NR0B1) | P51843 | HEK293 Gal4-DAX1 luciferase reporter, luminescence | inhibition, % at 6.75 µM | hit rate 0.99% among 340,000 | AID 504766;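 active means inhibition above the mean over all tested compounds plus 3 SD, cut at about 4.2% in these data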;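 further: 0% = DAX1-transfected cells with DMSO and 100% = empty-vector control cells with DMSO; inhibition shows as a rise in luminescence from relieved DAX1 repression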
Target sequence (P51843 207-470 limits assumed): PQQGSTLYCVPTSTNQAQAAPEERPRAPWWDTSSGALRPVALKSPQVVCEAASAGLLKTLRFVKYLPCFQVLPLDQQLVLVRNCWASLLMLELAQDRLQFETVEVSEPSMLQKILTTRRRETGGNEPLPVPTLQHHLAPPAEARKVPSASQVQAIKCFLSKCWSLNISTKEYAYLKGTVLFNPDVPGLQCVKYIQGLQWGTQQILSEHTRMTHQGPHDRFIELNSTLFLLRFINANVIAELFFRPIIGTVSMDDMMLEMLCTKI
hgDAF12 agonist: activates the H. glycines DAF-12 receptor ligand-binding domain | HEK293 GAL4-hgDAF12 UAS-luciferase reporter, agonist luminescence; normalized to butyrate control | activation, % at 6.8 µM | AID 687014 | hit rate 1.8% among 370,000;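 active means activation above a cutoff set at the mean of all screened compounds plus 3 SD, cut at about 10% in these data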;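 further: 0% = DMSO wells and 100% = sodium butyrate wells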
hcDAF-12 act: activators of H. contortus DAF-12 nuclear receptor. HEK293 hcDAF-12 lit1-tk-luc reporter, luminescence; 0% DMSO, 100% Δ7-dafachronic acid. activation, % at 6.8 µM. hit rate 1.4% among 370,000. AID 652067;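 active means activation above the mean of all tested compounds plus 3 SD, cut at about 5.5% in these data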;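 further: 100% = response to 3 µM Δ7-dafachronic acid high control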
DAX1 inh-2: inhibitors of DAX1 repression of SF-1 activated StAR promoter. inhibition, % at 6.8 µM. hit rate 1.1% among 370,000. HEK293T StAR-luciferase reporter, SF-1/DAX-1 repression relief. AID 652010;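 active means inhibition above the mean over all tested compounds plus 3 SD, cut at about 3.6% in these data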;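 further: 0% = DAX-1 cells with DMSO and 100% = cells lacking DAX-1 with DMSO; higher inhibition means more luminescence from relief of DAX-1 repression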
LXRb hcDAF ctr: counter-screen for hcDAF-12 agonists: agonists of human LXR-beta; shares compounds with hcDAF-12 act; activation, % at 6.8 µM; 3,400 tested, under 10 active; AID 743027; HEK293 Gal4-LXR tk-luc reporter, luminescence, 24 h; normalized: DMSO 0%, positive control 100%;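 active means mean percent activation of the reporter above a cutoff set as the average over tested compounds plus their standard deviation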
hcDAF12 conf: confirmation of H. contortus DAF-12 agonists | shares compounds with hcDAF-12 act | HEK293 hcDAF-12 lit1-tk-luc reporter, luminescence; % of Δ7-dafachronic acid response | activation, % at 6.8 µM | hit rate 61% among 3,400 | AID 743032;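 active means mean activation across triplicate tests above the threshold derived from the earlier primary screen, cut at about 5.5% in these data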;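 further: 0% = DMSO only wells and 100% = 3 µM Δ7-dafachronic acid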
An asterisk follows results filed as active. Shown are actives, neighbours in structure and some others; about 4.1% of the full set was active somewhere.

What do the screens show for `O=C(O)c1ccc(Cn2cnc3c(=O)[nH]cnc32)cc1`?
ssDAF-12 act: 1.2*; DAX1 inh-1: 1; hgDAF12 agonist: 1; hcDAF-12 act: 10*; DAX1 inh-2: 1; LXRb hcDAF ctr: 0; hcDAF12 conf: -1

How did CCc1ccccc1NC(=O)c1onc(C)c1Cl do in these assays?
ssDAF-12 act: 0; DAX1 inh-1: 0; hgDAF12 agonist: 2; hcDAF-12 act: 9.4*; DAX1 inh-2: 1; LXRb hcDAF ctr: 0; hcDAF12 conf: 2

How did COc1ccc(/C=C\c2nc(=O)c3ccccc3o2)cc1 do in these assays?
ssDAF-12 act: 0; DAX1 inh-1: -1; hgDAF12 agonist: 19*; hcDAF-12 act: 7.2*; DAX1 inh-2: 4.2*; LXRb hcDAF ctr: 1; hcDAF12 conf: 11*

How did Cc1cc2cc(OCC(=O)O)ccc2n1C do in these assays?
ssDAF-12 act: -1; DAX1 inh-1: -1; hgDAF12 agonist: -1; hcDAF-12 act: -1; DAX1 inh-2: 0

Results for Cc1ccc(/C=C(/NC(=O)c2ccccc2)C(=O)NC(Cc2c[nH]c3ccccc23)C(=O)O)cc1 (configuration not stated) ?
ssDAF-12 act: 0; DAX1 inh-1: -2; hgDAF12 agonist: 4; hcDAF-12 act: 4; DAX1 inh-2: 1

Results for O=S(=O)(c1cccs1)N1CCCc2nc(-c3ccccc3)ccc21 ?
ssDAF-12 act: -1; hgDAF12 agonist: 1; hcDAF-12 act: 0; DAX1 inh-2: 1

Results for CC(C)CCN1CCN(Cc2cc3ccccc3[nH]2)CC1CCO (configuration not stated) ?
ssDAF-12 act: 0; DAX1 inh-1: 0; hgDAF12 agonist: 0; hcDAF-12 act: 6.9*; DAX1 inh-2: 0; LXRb hcDAF ctr: 0; hcDAF12 conf: 7.0*

Results for CC(=O)c1ccccc1NC(=O)c1ccc2c(c1)NC(=O)C(C)S2 (configuration not stated) ?
ssDAF-12 act: -1; DAX1 inh-1: -1; hgDAF12 agonist: 2; hcDAF-12 act: 2; DAX1 inh-2: 3

What do the screens show for `CCOc1ccc(N(CC(=O)Nc2cccc(Br)c2)S(C)(=O)=O)cc1`?
ssDAF-12 act: -1; DAX1 inh-1: -2; hgDAF12 agonist: -3; hcDAF-12 act: 0; DAX1 inh-2: -1

What do the screens show for `O=C(N/N=C/c1ccc([N+](=O)[O-])cc1)c1cc2ccccc2o1`?
ssDAF-12 act: -2; DAX1 inh-1: 2; hgDAF12 agonist: 3; hcDAF-12 act: 0; DAX1 inh-2: 0

What do the screens show for `Cc1cccn2cc(-c3ccc(F)cc3)nc12`?
ssDAF-12 act: 1.8*; DAX1 inh-1: 2; hgDAF12 agonist: 11*; hcDAF-12 act: 12*; DAX1 inh-2: 3.9*; LXRb hcDAF ctr: 2; hcDAF12 conf: 9.7*

What do the screens show for `COc1ccccc1Nc1nc(-c2cccs2)cs1`?
ssDAF-12 act: 1.6*; DAX1 inh-1: 0; hgDAF12 agonist: 10; hcDAF-12 act: 8.2*; DAX1 inh-2: 2; LXRb hcDAF ctr: 2; hcDAF12 conf: 16*

What do the screens show for `Cc1cc(NC(=O)CSc2nc3cc(Cl)ccc3s2)no1`?
ssDAF-12 act: -1; DAX1 inh-1: 1; hgDAF12 agonist: 3; hcDAF-12 act: 2; DAX1 inh-2: 1

How did N=c1oc2cc(O)ccc2cc1C(=O)Nc1ccc(F)cc1 do in these assays?
ssDAF-12 act: -1; DAX1 inh-1: 2; hgDAF12 agonist: 10; hcDAF-12 act: 4; DAX1 inh-2: 1

Results for COc1ccc(NC(=O)c2c(Cl)n(C)c3ccccc23)cc1 ?
ssDAF-12 act: 1.0*; DAX1 inh-1: -2; hgDAF12 agonist: 7; hcDAF-12 act: 8.2*; DAX1 inh-2: -1; LXRb hcDAF ctr: 0; hcDAF12 conf: 6.9*

Results for CCCCOCCCNC(=O)C[C@H]1C[C@@]2(C(=O)OC)C(=C[C@H](C3CCCC3)O[C@@H]2C)N(CCc2ccc(OC)c(OC)c2)C1=O ?
ssDAF-12 act: -1; hgDAF12 agonist: 3; hcDAF-12 act: -1; DAX1 inh-2: 1

How did Cc1cc(=O)oc2cc(OC(C)C(=O)NCC3CCC(C(=O)O)CC3)ccc12 (configuration not stated) do in these assays?
ssDAF-12 act: -1; DAX1 inh-1: 3; hgDAF12 agonist: -3; hcDAF-12 act: 0; DAX1 inh-2: 0

How did Cc1ccc(S(=O)(=O)N2CCC(=O)N([C@H](COCc3cccc(C)c3)C(C)C)CC2)cc1 do in these assays?
ssDAF-12 act: -1; hgDAF12 agonist: -4; hcDAF-12 act: -1; DAX1 inh-2: -1

What do the screens show for `CCCCNC(=O)C1(C)CCN1C(=O)c1cc(F)ccc1C` (configuration not stated)?
ssDAF-12 act: -1; hgDAF12 agonist: 3; hcDAF-12 act: 3; DAX1 inh-2: 0

How did C=CCN(CC=C)Cc1cc(=O)oc2cc(C)c(C)cc12 do in these assays?
ssDAF-12 act: 0; hgDAF12 agonist: -1; hcDAF-12 act: -1; DAX1 inh-2: -3

Results for Cc1ccccc1CSc1nnc(C)n1N ?
ssDAF-12 act: -1; DAX1 inh-1: -1; hgDAF12 agonist: 0; hcDAF-12 act: -1; DAX1 inh-2: 0

What do the screens show for `Cc1nn(C(=O)c2cc3sccc3[nH]2)c(C)c1C`?
ssDAF-12 act: 0; DAX1 inh-1: 3; hgDAF12 agonist: 10*; hcDAF-12 act: 8.1*; DAX1 inh-2: 2; LXRb hcDAF ctr: 1; hcDAF12 conf: 11*

How did CSCCC(NC(=O)c1ccc(Cl)cc1)C(=O)OCC(=O)Nc1cc(Cl)ccc1C#N (configuration not stated) do in these assays?
ssDAF-12 act: 0; DAX1 inh-1: 0; hgDAF12 agonist: 1; hcDAF-12 act: 7.5*; DAX1 inh-2: 0; LXRb hcDAF ctr: 0; hcDAF12 conf: 3

Results for CC(C)Oc1ccc(CN2CCC(n3nccc3NC(=O)CCc3ccccc3)CC2)cc1 ?
ssDAF-12 act: -1; DAX1 inh-1: -1; hgDAF12 agonist: -1; hcDAF-12 act: 0; DAX1 inh-2: 0
